Assay results: PubChem BioAssay (NCI)
About 83,000 compounds went through this panel and 20% of them were active in at least one assay; those are over-represented in the sample as a whole.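 Single-dose data. Exposure time 48 hours. Values below 10 considered active.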 Unmarked numbers belong to inactive results. Calls of active or inactive are those of the source.

Experiments:
Assay in all cases: NCI-60 one-dose screen, 48 h (100 = growth as untreated, 0 = no growth, -100 = all killed)
Settings in all cases: 10 µM unless noted
[1] = system: SR leukemia
[2] = system: RPMI-8226 leukemia
[3] = system: OVCAR-8 ovarian
[4] = system: OVCAR-5 ovarian
[5] = system: OVCAR-4 ovarian
[6] = system: SK-OV-3 ovarian
[7] = system: IGROV1 ovarian
[8] = system: OVCAR-3 ovarian
[9] = system: HS 578T breast
[10] = system: NCI/ADR-RES ovarian
[11] = system: T-47D breast
[12] = system: BT-549 breast
[13] = system: MDA-MB-435 melanoma
[14] = system: SW-620 colon
[15] = system: MCF7 breast
[16] = system: HCT-116 colon
[17] = system: HCC-2998 colon
[18] = system: KM12 colon

Row | Structure (SMILES) | growth [1] | growth [2] | growth [3] | growth [4] | growth [5] | growth [6] | growth [7] | growth [8] | growth [9] | growth [10] | growth [11] | growth [12] | growth [13] | growth [14] | growth [15] | growth [16] | growth [17] | growth [18]
1 | O=C(NCc1ccccc1O)c1cccc2ccccc12 | 64.9% | 38.6% | 89.8% | 108% | 72.7% | 89.5% | 62% | 56.4% | 66.5% | 79.2% | 59.7% | 68.8% | 76.9% | 87.6% | 83.9% | 69.1% | 89.9% | 85%
2 | Cn1cc(C(=O)c2nc(-c3c[nH]c4ccc(Br)cc34)no2)c2cc(Br)ccc21 | 6.41% (active) | 86.6% | 48.6% | 82.7% | -0.341% (active) | 87.7% | 69.5% | 92.7% | 80.3% | 56.1% | 71.8% | 79% | 63.3% | -2.17% (active) | 38.8% | 63.5% | 103% | 55.2%
3 | CN1CCCc2cc(/C=C3/SC(=S)N(CCc4ccc(O)cc4)C3=O)ccc21 | 32.9% | 49.5% | 96.6% | 108% | 87.2% | 111% | 76% | 88.2% | 93.9% | 83.3% | 84% | 84.9% | 17.5% | 85% | 72.2% | 89.3% | 106% | 48.7%
4 | Cn1c(=O)c2c(c3ccccc31)OC(N)=C(C#N)C21C(=O)c2ccccc2C1=O | 105% | 94.8% | 97.5% | 98% | 92.4% | 90.8% | 92.4% | 98.7% | 81.5% | 103% | 96.3% | 87.2% | 98.4% | 82.3% | 90% | 92.2% | 101% | 95.2%
5 | Cc1c2cnccc2c(C)c2c1c1cc(C3OCCCO3)ccc1n2C | 4.22% (active) | -21.6% (active) | 6.68% (active) | -3.71% (active) | -2.47% (active) | -6.97% (active) | 2% (active) | 0.203% (active) | -3.27% (active) | -9.92% (active) | -4.56% (active) |  | -28.1% (active) | 4.71% (active) | 0.909% (active) | 1.45% (active) | -15.1% (active) | 5.75% (active)
6 | O=C1NC(=O)c2c1c1c3ccccc3[nH]c1c1oc3cc(Br)ccc3c21 | 24.4% | 63.1% | 81.8% | 98.9% | 77.4% | 93.8% | 36.2% | 89.9% | 77.3% | 77.3% | 28.1% |  | 76.6% | 51.5% | 36.2% | 65.1% | 99.7% | 64.4%
7 | COc1cc(-c2nc(SCCC(C)C)nc(N3CCOCC3)c2C#N)cc(OC)c1OC | -10.1% (active) | 90.3% | 43.1% | 102% | -25.2% (active) | 88.6% | 79.6% | -33.3% (active) | 76.7% | 79% | 13.9% |  | 85.6% | 27.7% | 58.9% | 5.13% (active) | 91.7% | 38%
8 | Nc1ncnc2c1c(-c1ccc(Oc3ccccc3)cc1)nn2CC1SSCC1O (stereo not given) | -16.2% (active) | 38% | 67.7% | 81.4% | 67.4% | 44.3% | 15.6% | 11.9% | 66.7% | 77.5% | 7.22% (active) |  | -0.185% (active) | 78.7% | 16% | 43.8% | 80.4% | 46.5%
9 | C=CC(=O)N1CCN(c2ccc3cccc(NC(=O)c4cnc(C)cn4)c3n2)CC1 | 9.43% (active) | 43.3% | 27.2% | 71.5% | 43.7% | 11.1% | 9.7% (active) | 43.5% | 34.3% | 30.9% | 28.2% |  | 33.1% | 48.7% | 48.2% | 27.4% | 72.4% | 23%
10 | Cc1cc(N2CCN(C)CC2)nc(NCc2cc(Nc3ccnc4cc(Cl)ccc34)ccc2F)n1 | -32% (active) | -29.6% (active) | 6.32% (active) | -3.76% (active) | 14.9% | 23% | 10.4% | -46.8% (active) | 11% | 18.7% | -56.1% (active) |  | -43.6% (active) | -18.6% (active) | -9.33% (active) | -45.3% (active) | -12.7% (active) | 12.7%
11 | CCOC(=O)Nc1nc2ccc(SCC(C)C)cc2s1 | 12.5% | 32.3% | 49.1% | 50.2% | 95.3% | 28.6% | 51.1% | -16.4% (active) | 30.3% | 14.1% | 24.3% |  | 104% | 33.8% | 20.6% | 31.4% | 75% | 34.4%
12 | C=NNc1ccccc1 | 74% | 97.6% | 95.1% | 109% | 102% | 102% | 88.7% | 102% | 97.7% | 84.4% | 90.6% | 91.6% | 105% | 102% | 83.3% | 80.7% | 94.5% | 80.5%
13 | Cc1c(Cl)cccc1C(=O)Nc1nc2c(s1)CN(C(=O)Nc1cccc(C(F)(F)F)c1)CC2 | 13.5% | 7.93% (active) | 14.8% | 37% | 28.8% | 34.1% | 22.6% | -11.8% (active) | 30.4% | -27.2% (active) | 46% |  | -22% (active) | 33.4% | 12.6% | 13.3% | 11.7% | 14.5%
14 | O=C1CC2C=CCN2C=C1NC(=O)C1CCCCC1 (stereo not given) | 103% | 107% | 109% | 102% | 105% | 111% | 105% | 98.9% | 105% | 98.5% | 84% |  | 102% | 107% | 92.3% | 94.8% | 88.3% | 96.1%
15 | COc1cc(C(=O)/C=C/c2ccc(N3CCN(C)CC3)cc2)cc(OC)c1OC | 91.2% | 107% | 98% | 96.5% | 101% | 100% | 94.8% | 98.6% | 94.3% | 95.2% | 95.8% |  | 95.5% | 88% | 96% | 104% | 101% | 99.3%
16 | Cc1cc(N2CCCCC2)nc(N2CCN(CC(=O)Nc3ccc4c(ccn4Cc4ccccc4)c3)CC2)n1 | 64% | 53.4% | 36.6% | 88.7% | 54.2% | 62.3% | 64.5% | 68.7% | 66.7% | 47.9% | 32.8% |  | 77.8% | 73.6% | 44.4% | 43.6% | 93.3% | 49.1%
17 | C[C@@H](CO)[C@@H]1CC[C@]2(C(=O)N3CCN(C)CC3)CC[C@]3(C)[C@H](CC[C@@H]4[C@@]5(C)CC[C@H](O)C(C)(C)[C@@H]5CC[C@]43C)[C@@H]12 | -12.4% (active) | 38.2% | 80.3% | 101% | 78.3% | 108% | 74% | 87.7% | 85.2% | 84.5% | 76.7% | 75.8% | 75.8% | 51.5% | 42.1% | 16.7% | 105% | 86%
